Experimental data as given in PMC5540273 (PLoS ONE, 2017).

Experiments:
Conditions in all cases: concentration: 1 μM, replicates: in singlicate; n = 1
SGK = system: SGK
SIK2 = system: SIK2
SIK = system: SIK
SLK = system: SLK
SNARK = system: T1, SNARK
T1 construct: gene NUAK2

SNRK = system: SNRK
SRC = system: SRC
SRMS = system: SRMS
SRPK1 = system: SRPK1
SRPK2 = system: SRPK2
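Further: KINOMEscan kinase panel screen.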

SMILES	%Inh (SGK)	%Inh (SIK2)	%Inh (SIK)	%Inh (SLK)	%Inh (SNARK)	%Inh (SNRK)	%Inh (SRC)	%Inh (SRMS)	%Inh (SRPK1)	%Inh (SRPK2)
CCn1cnc2c(N)ncnc21 [GW345098]	25%	2%	19%	18%	0%	0%	20%	12%	24%	19%
Cc1ccc(NC(=O)c2ccnc(N3CCN(C)CC3)c2)cc1-c1ccc(C(=O)NCC2CC2)cc1 [GW775604]	0%	21%	0%	0%	0%	0%	0%	3%	0%	0%
CN1c2ccc(CNc3ccc(F)cc3)cc2-c2c(cnn2C)S1(=O)=O	0%	0%	0%	0%	0%	0%	0%	0%	0%	21%
COc1cc(Nc2nccc(N3CCC(NC(=O)c4cccc(NC(C)=O)c4)C3)n2)cc(OC)c1OC (centres unmarked) [GSK1379754]	0%	12%	10%	32%	57%	0%	25%	0%	61%	0%
COc1cc2c(cc1OCCN1CCN(C)CC1)ncc1c3ccc(C#N)cc3[nH]c21	78%	88%	17%	34%	97.1%	27%	0%	0%	7%	0%
